Five compounds from PubChem BioAssay can be followed below.

Activity calls are given as the source filed them. Unless noted, how the calls were made is not given here.

The test system of assay [1] is Wnt5a (protein binding on small-molecule microarray). Briefly: small molecules binding Wnt5a protein – biophysical, small-molecule microarray, 635/667 nm fluorescence, primary screen (AID 1142).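 Further: fluorescence read at 667 nm with signal to noise per printed feature.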 The note with it: 635 nm fluorescence, higher = more signal.
Assay [2] can be described thus: ATP-based viability of Huh7 replicon cells – cell-based, CellTiter-Glo luminescence, basal, 48 h, cytotoxicity control for HCV replication inhibitor project, primary screen (AID 1143).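 Further: Huh7 hepatoma cells carrying a hepatitis C replication reporter with no stimulus; test concentration not given here.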 The note with it: higher = more signal, called active from +8 up or from −8 down.
Assay [3] can be described thus: Pseudomonas biofilm growth suppression – PAO1 strain, BacTiter-Glo luminescence, LB-PBS, primary screen (AID 1144). To be noted: P. aeruginosa PAO1 biofilm, 12 h, higher = more signal.
A short description of assay [4]: basal CRE-LacZ reporter activity in PC12 – cell-based, unstimulated, primary screen (AID 1145). To be noted: no forskolin, luminescence, 4.5 h, higher = more signal, called active from +8 up or from −8 down.
Assay [5] can be described thus: forskolin-driven CRE-LacZ activity in PC12 – cell-based, CRE-LacZ reporter, forskolin-stimulated, primary screen (AID 1146).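 Further: PC12 cells with 6xCRE LacZ reporter stimulated by forskolin 10 µM; beta-galactosidase reporter signal reflecting CREB driven transcription.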 The note with it: luminescence, 4.5 h, higher = more signal, called active from +8 up or from −8 down.
For assay [6], the target named is Streptavidin (Streptomyces avidinii) (UniProt P22629). The assay is described as follows: compounds binding control protein streptavidin – biophysical, small-molecule microarray, 635/667 nm fluorescence, artefact control for SMM compound annotation, primary screen (AID 1147).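 Further: signal reflects streptavidin binding to arrayed compounds as a control protein.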 The note with it: higher = more signal.
Assay [7] is described as follows: probe aInhba binding on compound microarray – biochemical, small-molecule microarray, 635/667 nm fluorescence, primary screen (AID 1148).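 Further: score merges 667nm spot fluorescence with signal-to-noise for antibody binding to printed compounds.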 To be noted: higher = more signal.
Assay [8] addresses Torsin-1A (Homo sapiens) (UniProt O14656). The assay is described as follows: TOR1A wild-type binding on microarray – cell lysate, small-molecule microarray, lysate, 635/667 nm, primary screen (AID 1149). To be noted: COS7 hTOR1A-WT lysate, 635 nm fluorescence, higher = more signal.
The target is the same in assay [9]. Briefly: torsin A mutant lysate binding on microarrays – cell lysate, small-molecule microarray, COS7 lysate, 635/667 nm fluorescence, primary screen (AID 1150).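 Further: score pools 667 nm emission and signal to noise measuring lysate protein binding.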 The note with it: COS7 hTOR1A mutant lysate, 635 nm fluorescence, higher = more signal.
The subject of assay [10] is Sonic hedgehog protein (Shh). Briefly: Sonic hedgehog microarray binding compounds – biochemical, small-molecule microarray, 635/667 nm fluorescence, primary screen (AID 1151).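 Further: Shh protein binding to compounds spotted on small-molecule microarray slides; score combines spot fluorescence intensity with signal-to-noise across triplicate slides.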 To be noted: 635 nm fluorescence, higher = more signal.
A short description of assay [11]: optical density shifts of acrAB sulA E. coli – strain DRC41, OD650, 48 h, E. coli filamentation inducer project, primary screen (AID 1152).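 Further: E. coli MC1000 strain DRC41 lacking acrAB efflux pump and sulA.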 To be noted: higher = more signal, called active from +8 up or from −8 down.
A short description of assay [12]: probe aLefty1 binding on compound microarray – biochemical, small-molecule microarray, 635/667 nm fluorescence, primary screen (AID 1153).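 Further: score merges spot fluorescence with signal-to-noise ratio from the scanned slide images.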 The note with it: higher = more signal.
Assay [13] is described as follows: plasmodial surface anion channel blockers, osmotic lysis – cell-based, P. falciparum Indochina, OD700, 1 h, primary screen (AID 1154). The note with it: P. falciparum Indochina infected RBC osmotic lysis, higher = more signal, called active from +8 up or from −8 down.
A short description of assay [14]: plasmodial surface anion channel blockers, osmotic lysis – cell-based, P. falciparum Indochina, OD700, 2 h, primary screen (AID 1155).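 Further: lysis reports solute entry through the parasite surface anion channel PSAC.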 To be noted: P. falciparum Indochina infected erythrocytes, higher = more signal, called active from +8 up or from −8 down.
Assay [15] in a line: changes in parasitized red cell lysis, either direction – P. falciparum Indochina, OD700, 3 h, PSAC antagonist project, primary screen (AID 1156). To be noted: P. falciparum-infected erythrocytes, osmotic lysis, higher = more signal, called active from +8 up or from −8 down.
The nature of assay [16]: plasmodial surface anion channel blockers, osmotic lysis – cell-based, P. falciparum Indochina, OD700, 18 h, primary screen (AID 1157). To be noted: P. falciparum Indochina infected erythrocytes, osmotic lysis OD700, 18 h; higher = more signal, called active from +8 up or from −8 down.
Assay [17] can be described thus: S6 kinase pathway phospho-S6 level changes – cell-based, A549, cytoblot, luminescence, serum-stimulated, primary screen (AID 1158).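 Further: serum-stimulated A549 lung adenocarcinoma cells; signal is phosphorylated S6 detected by cytoblot immunostaining with HRP secondary.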 To be noted: 5 h, higher = more signal.
For assay [18], the target named is NADPH oxidase 2 (Homo sapiens) (UniProt P04839). The assay is described as follows: compounds shifting NOX2 Amplex Red fluorescence – cell-based, HEK293-NOX2, PMA-stimulated, NOX inhibitor project, primary screen (AID 1159). Further: test concentration not given here. To be noted: 45 min, higher = more signal, called active from +8 up or from −8 down.
Assay [19] addresses NADPH oxidase 4 (Homo sapiens) (UniProt Q9NPH5). The assay is described as follows: compounds shifting NOX4 Amplex Red fluorescence – cell-based, HEK293-NOX4, tetracycline-induced, NOX inhibitor project, primary screen (AID 1160). The note with it: HEK293-NOX4, Amplex Red H2O2 fluorescence, 45 min; higher = more signal, called active from +8 up or from −8 down.
The target of assay [20] is NADPH oxidase 5 (Homo sapiens) (UniProt Q96PH1). The assay is described as follows: compounds shifting NOX5 Amplex Red fluorescence – cell-based, HEK293-NOX5, NOX inhibitor project, primary screen (AID 1161). The note with it: HEK293-NOX5, ionomycin, 45 min, higher = more signal.
NADPH oxidase 5 (Homo sapiens), sequence (Q96PH1 whole entry, looked up): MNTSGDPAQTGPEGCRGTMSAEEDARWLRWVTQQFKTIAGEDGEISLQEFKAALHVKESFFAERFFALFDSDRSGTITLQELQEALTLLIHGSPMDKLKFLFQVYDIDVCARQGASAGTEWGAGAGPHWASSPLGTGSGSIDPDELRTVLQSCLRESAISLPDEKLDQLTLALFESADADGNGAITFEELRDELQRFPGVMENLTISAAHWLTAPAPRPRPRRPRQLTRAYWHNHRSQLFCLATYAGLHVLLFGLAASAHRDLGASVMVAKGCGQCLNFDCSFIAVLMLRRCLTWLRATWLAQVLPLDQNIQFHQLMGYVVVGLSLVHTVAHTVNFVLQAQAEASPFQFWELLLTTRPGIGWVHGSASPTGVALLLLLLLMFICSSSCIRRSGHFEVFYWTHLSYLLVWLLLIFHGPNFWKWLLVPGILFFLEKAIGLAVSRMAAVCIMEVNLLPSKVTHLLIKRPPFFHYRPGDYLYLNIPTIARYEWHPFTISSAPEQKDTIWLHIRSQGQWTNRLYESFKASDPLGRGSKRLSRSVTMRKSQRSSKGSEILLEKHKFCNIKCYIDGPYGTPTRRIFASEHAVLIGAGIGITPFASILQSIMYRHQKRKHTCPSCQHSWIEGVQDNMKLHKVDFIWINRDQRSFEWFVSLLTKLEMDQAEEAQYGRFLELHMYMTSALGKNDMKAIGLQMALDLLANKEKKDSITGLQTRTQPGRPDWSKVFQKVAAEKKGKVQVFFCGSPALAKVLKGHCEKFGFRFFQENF

NADPH oxidase 4 (Homo sapiens), sequence (Q9NPH5 whole entry, looked up): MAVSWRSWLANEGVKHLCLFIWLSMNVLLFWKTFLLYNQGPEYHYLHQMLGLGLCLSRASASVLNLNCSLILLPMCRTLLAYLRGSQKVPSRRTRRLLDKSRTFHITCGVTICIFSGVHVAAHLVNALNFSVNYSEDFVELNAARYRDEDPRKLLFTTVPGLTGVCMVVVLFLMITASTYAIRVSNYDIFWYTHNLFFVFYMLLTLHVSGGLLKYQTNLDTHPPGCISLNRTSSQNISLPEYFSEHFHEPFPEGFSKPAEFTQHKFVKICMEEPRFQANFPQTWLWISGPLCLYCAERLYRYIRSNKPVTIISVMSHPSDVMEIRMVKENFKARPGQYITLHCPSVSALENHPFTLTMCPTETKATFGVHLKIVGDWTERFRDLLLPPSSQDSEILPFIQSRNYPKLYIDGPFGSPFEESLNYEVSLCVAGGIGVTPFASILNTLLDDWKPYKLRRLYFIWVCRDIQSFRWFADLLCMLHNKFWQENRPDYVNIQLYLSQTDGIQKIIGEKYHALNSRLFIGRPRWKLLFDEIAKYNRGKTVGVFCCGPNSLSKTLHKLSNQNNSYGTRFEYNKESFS
Streptavidin (Streptomyces avidinii), sequence (P22629 whole entry, looked up): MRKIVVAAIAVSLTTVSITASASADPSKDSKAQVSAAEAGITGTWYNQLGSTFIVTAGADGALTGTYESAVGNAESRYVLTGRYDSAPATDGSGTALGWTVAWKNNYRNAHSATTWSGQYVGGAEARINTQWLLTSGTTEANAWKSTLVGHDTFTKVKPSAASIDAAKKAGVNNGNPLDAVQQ
Torsin-1A (Homo sapiens), sequence (O14656 whole entry, looked up): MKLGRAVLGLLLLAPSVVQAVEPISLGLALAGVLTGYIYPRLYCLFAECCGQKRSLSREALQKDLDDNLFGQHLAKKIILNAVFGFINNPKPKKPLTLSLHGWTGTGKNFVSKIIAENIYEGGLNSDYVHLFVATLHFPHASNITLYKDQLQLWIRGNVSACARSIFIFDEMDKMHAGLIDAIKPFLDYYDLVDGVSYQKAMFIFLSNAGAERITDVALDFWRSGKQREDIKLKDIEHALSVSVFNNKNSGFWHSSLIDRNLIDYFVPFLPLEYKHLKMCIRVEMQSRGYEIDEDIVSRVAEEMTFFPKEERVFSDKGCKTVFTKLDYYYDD
NADPH oxidase 2 (Homo sapiens), sequence (P04839 whole entry, looked up): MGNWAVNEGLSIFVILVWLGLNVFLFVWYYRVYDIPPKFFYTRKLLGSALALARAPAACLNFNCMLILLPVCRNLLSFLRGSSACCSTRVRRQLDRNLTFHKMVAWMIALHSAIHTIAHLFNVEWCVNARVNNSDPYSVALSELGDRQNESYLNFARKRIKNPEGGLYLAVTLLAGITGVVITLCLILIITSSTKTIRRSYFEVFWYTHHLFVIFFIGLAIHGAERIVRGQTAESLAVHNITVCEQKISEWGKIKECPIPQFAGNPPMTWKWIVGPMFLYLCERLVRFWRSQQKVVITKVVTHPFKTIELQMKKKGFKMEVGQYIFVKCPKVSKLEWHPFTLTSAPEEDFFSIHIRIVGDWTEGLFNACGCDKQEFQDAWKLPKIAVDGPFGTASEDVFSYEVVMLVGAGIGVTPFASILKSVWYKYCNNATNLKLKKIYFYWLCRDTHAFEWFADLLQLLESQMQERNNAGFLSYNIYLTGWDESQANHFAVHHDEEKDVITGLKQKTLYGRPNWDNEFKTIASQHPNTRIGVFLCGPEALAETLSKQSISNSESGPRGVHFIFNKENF

For `Cc1ccc(S[C@]2(C(=O)NCCCN(C)C)CC(=O)N(Cc3ccccc3)[C@@H]2c2ccc(CO)cc2I)cc1`, the composite z-score in assay [1] was -0.278; in [6], -0.0112; in [7] it was -0.0645; with Torsin-1A (Homo sapiens) [8], -1.84; in the assay with Torsin-1A (Homo sapiens) [9] it was -1.08; in [10] it was -0.824. In assay [12], this compound displayed a composite z-score of 0.374. In addition, the z-score in [2] was -2.97 (inactive); in [3] it was 0.831 (inactive); in assay [4] it was 0.531 (inactive); in [5] it was 2.84 (inactive); in assay [11], -0.901 (inactive); in assay [13] it was 8.39 (active). For the same compound, the z-score in [14] was 0.909 (inactive); in [15], 1.94 (inactive); in assay [16] it was 0.256 (inactive); in [17] it was -0.0322; in [18], -0.234 (inactive); in assay [19] it was -1.63 (inactive). For the same compound, the z-score in [20] was found to be 1.72.
As for `CCC1=C2CN(Cc3ccccc3Br)[C@@H]([C@@H](O)Cc3ccccc3)C2C=CCC1` (stereo not given in full), the composite z-score in assay [1] was 0.0361; in assay [6] it was 0.721; in assay [7], -0.105; in the assay with Torsin-1A (Homo sapiens) [8], 0.476; with Torsin-1A (Homo sapiens) [9] it was 0.212; in assay [10] it was 0.675. In [12], the composite z-score was -0.101. Further, the z-score is -5.22 (inactive) in assay [2]; -0.709 (inactive) in assay [3]; 2.12 (inactive) in [4]; 4.84 (inactive) in assay [5]; 0.625 (inactive) in assay [11]; 4.02 (inactive) in assay [13]. Moreover, the z-score is -0.96 (inactive) in assay [14]; -0.115 (inactive) in assay [15]; -1.8 (inactive) in [16]; 1.56 in assay [17]; -0.306 (inactive) in assay [18]; -4.86 (inactive) in assay [19]. Also, in assay [20], the z-score was -4.65.
On to `Cc1ccc([C@@H]2CC=C(C(=O)O)[C@H](c3ccccc3)N2S(=O)(=O)c2ccc(C)cc2)cc1`, for which the composite z-score was determined as 0.382 in assay [1]; 1.77 in [6]; 0.277 in [7]; 0.385 with Torsin-1A (Homo sapiens) [8]; 0.528 with Torsin-1A (Homo sapiens) [9]; 0.157 in [10]. This compound had a composite z-score in assay [12] of 1. For the same compound, the z-score in assay [2] is -0.385 (inactive); in assay [3], 0.134 (inactive); in assay [4] it was 0.332 (inactive); in assay [5], -0.311 (inactive); in assay [11] it was -1.17 (inactive); in assay [13] it was 1.83 (inactive). For the same compound, the z-score in [14] was 0.929 (inactive); in [15] it was 0.692 (inactive); in [16], 0.708 (inactive); in assay [17], -0.256; in [18], 0.489 (inactive); in [19], -1.2 (inactive). In addition, the z-score in [20] was -0.96.
Consider `COC(=O)Cn1c(C(=O)N2CCCC2)cc2c1C[C@H]1CN(C(=O)c3ccccc3)[C@@](Cc3ccccc3)(C(=O)OC)[C@@H]21`, for which the composite z-score in assay [1] was -0.0963; in [6], 0.344; in [7], 0.158; with Torsin-1A (Homo sapiens) [8] it was -0.531; with Torsin-1A (Homo sapiens) [9] it was -0.0683; in assay [10], -1.04. Moreover, in assay [12], the composite z-score stood at 0.257. Further, the z-score is -0.259 (inactive) in [2]; -0.195 (inactive) in assay [3]; -0.572 (inactive) in [4]; -0.402 (inactive) in assay [5]; -0.406 (inactive) in [11]; 1.54 (inactive) in [13]. Moreover, the z-score is 0.104 (inactive) in assay [14]; 0.16 (inactive) in [15]; 0.469 (inactive) in assay [16]; 0.136 in assay [17]; 0.489 (inactive) in [18]; 0.217 (inactive) in assay [19]. In addition, the z-score in assay [20] is -2.54.
For the compound `CCCNC(=O)[C@@H]1c2ccccc2C(=O)N(C2CCCCC2)[C@H]1c1ccc(CO)cc1`, the composite z-score in assay [1] is 0.15; in assay [6], 0.573; in assay [7], 0.0589; in the assay with Torsin-1A (Homo sapiens) [8], -0.244; in the assay with Torsin-1A (Homo sapiens) [9], 0.0805; in assay [10], 0.573. The composite z-score in assay [12] was 0.14. Besides, the z-score in assay [2] is -0.64 (inactive); in assay [3] it was -0.255 (inactive); in assay [4], -0.062 (inactive); in [5] it was -0.224 (inactive); in [11], -0.401 (inactive); in [13], 11 (active). Also, the z-score was 0.867 (inactive) in assay [14]; 1.06 (inactive) in [15]; 0.72 (inactive) in [16]; -0.326 in [17]; 0.747 (inactive) in assay [18]; -0.201 (inactive) in [19]. Further, in assay [20], the z-score was -1.24.
